# FBW7 activator = human FBW7 E3 ligase activation, primary screen. Q969H0. AlphaScreen FBW7–phospho-cyclin E peptide binding, activator screen. normalized activity (activation), % at 26.1 µM. 0.13% of 650,000 active. AID 1259310; in the data active = normalized activity above about 1.9%;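 also: purified mutant Fbw7 with reduced substrate affinity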
# TEAD-YAP block = TEAD-YAP interaction inhibition; HEK-TIYL cells, TEAD-Gal4/YAP UAS-luciferase luminescence; inhibition, % at 9.12 µM; 1.4% of 640,000 active; in the data active = inhibition above about 32%;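 also: 0% = median of test compound wells and 100% = reference inhibitor wells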
# MITF primary = human MITF inhibition, primary screen; 0.91% of 650,000 active; O75030; AlphaScreen MITF homodimerization, bead proximity signal; inhibition, % at 2.6 µM; in the data active = inhibition above about 50%;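 also: 0% = vehicle wells with protein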
# GPR151 activ = activates the human receptor GPR151; PathHunter beta-arrestin GPR151 cells, luminescence; activation, % at 11.2 µM; 1% of 650,000 active; in the data active = activation above about 4.9%;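 also: 0% = median of compound wells and 100% = cells with positive control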
# Target sequence (Q8TDV0 whole entry, looked up): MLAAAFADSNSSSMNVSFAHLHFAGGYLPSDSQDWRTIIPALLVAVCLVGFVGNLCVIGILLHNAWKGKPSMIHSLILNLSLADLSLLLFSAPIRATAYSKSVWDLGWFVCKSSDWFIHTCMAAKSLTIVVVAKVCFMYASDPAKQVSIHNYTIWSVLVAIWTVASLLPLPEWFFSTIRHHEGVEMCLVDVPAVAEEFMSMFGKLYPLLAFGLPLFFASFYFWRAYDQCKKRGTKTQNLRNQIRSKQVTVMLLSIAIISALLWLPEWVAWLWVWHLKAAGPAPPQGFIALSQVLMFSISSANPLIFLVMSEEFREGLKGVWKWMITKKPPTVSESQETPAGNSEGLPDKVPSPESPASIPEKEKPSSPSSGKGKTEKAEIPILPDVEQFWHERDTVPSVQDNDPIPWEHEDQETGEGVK
# GPR151 confirm = human GPR151 activation, confirmation screen; shares compounds with GPR151 activ; GPR151 PathHunter beta-arrestin cells, luminescence, 90 min; % of EA-reagent control over plate median; activation, % at 11.2 µM; 6,700 tested, under 10 active;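 active = mean percent activation across replicates above the confirmation screen cutoff of 4.91%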
# GPR119 counter = GPR119 activation, counter-screen for GPR151 activators; shares compounds with GPR151 activ; AID 1508611; 0.3% of 6,700 active; GPR119 PathHunter beta-arrestin cells, luminescence, 90 min; 0 = compound-well median, 100 = enzyme-acceptor control; activation, % at 11.2 µM;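 active = mean percent activation in the counterscreen above 29.09%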;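 also: counterscreen on off-target GPR119 to flag nonselective hits from the GPR151 activator screen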
# Numbers without * were called inactive; nt = not tested or not shown; ! = a repeat was not active. Only some compounds are listed: those with a hit (about 3.5% of all), similar ones and a draw of the others.
SMILES,FBW7 activator,TEAD-YAP block,MITF primary,GPR151 activ,GPR151 confirm,GPR119 counter
CC(=O)N1CCC(N(C(=O)Nc2c(F)cccc2F)C(C)C)CC1,0,-4,5,9.1*,-1,0
COC(=O)c1c(NC(=O)CSc2nnc(N)s2)sc(C)c1C,0,1,-2,1,nt,nt
CC(C)c1c(C(=O)Nc2ccccc2)c(-c2ccccc2)c(-c2ccc(F)cc2)n1CC[C@@H](O)C[C@@H](O)CC(=O)O,0,nt,-4,5.2*,0,-15
COc1ccc([N+](=O)[O-])cc1N=Cc1ccc(C#N)cc1,0,1,-6,5.1*,0,6
CC(Oc1ccc(C(C)(C)C)cc1)C(=O)NC1CCS(=O)(=O)C1 (configuration not stated),0,3,-13,5.2*,0,-7
Cc1cccc2c1CC(C)(C)NC2=S,0,4,5,-1,nt,nt
CCOC(=O)c1sc2ncn(Cc3ccc(Cl)cc3)c(=O)c2c1C,0,8,9,1,nt,nt
O=C(Nc1ccc(-c2cn[nH]c2)cc1)OCCc1ccccc1,0,-28,2,5.0*,1,8
COc1cc2nc(Nc3nccc4ccccc34)nc(NCCCN3CCCC3=O)c2cc1OC,0,-4,3,5.6*,0,-1
COc1ccccc1NC(=O)CN1CCC(c2nc3ccc(C)cc3[nH]2)CC1,0,-17,-18,0,nt,nt
CCC1CCCCN1C(=O)Cn1c(=O)n(-c2ccc(F)cc2)c(=O)c2sccc21 (configuration not stated),0,14,-2,2,nt,nt
CCCC(=O)NCCc1ccc(F)cc1,0,-11,-6,19*,1,7
COc1cc(/C=C2\SC(NC(C)=O)=NC2=O)cc(Br)c1OC(C)=O,0,4,11,7.4*,1,-7
Cc1ccc(C(=O)OC(C)C(=O)OC(C)C)cc1[N+](=O)[O-] (configuration not stated),0,2,6,0,nt,nt
C/C(=N/NC(=O)c1ccccn1)c1cccc([N+](=O)[O-])c1,0,-21,18,-3,nt,nt
COc1ccccc1-c1nc2s/c(=C\c3cccc([N+](=O)[O-])c3)c(=O)n2n1,0,4,2,7.8*,0,1
COCCNC(=O)Cn1nc([N+](=O)[O-])cc1C,0,2,1,2,nt,nt
Cc1ccn2c(C(=O)Nc3ccc(Cl)cc3)c(C)nc2c1,0,-7,15,5.5*,1,3
COc1ccc(CCN2CCC(Nc3nc4ccccc4n3Cc3ccc(F)cc3)CC2)cc1,0,5,-3,9.2*!,2,-1
COc1ccc(N=C2NC(=O)/C(=C/c3cccnc3)S2)cc1,0,4,23,0,nt,nt
CCS(=O)(=O)N1CCN(Cc2ccc(OC)c(OC)c2)CC1,0,1,50,0,nt,nt
O=C(NCCO)C(=O)NCC(c1cccs1)S(=O)(=O)c1ccccc1 (configuration not stated),0,-1,2,4.9*,0,-12
Cc1ccc(NC(=O)C(Sc2ccccc2)c2ccccc2)cc1[N+](=O)[O-] (configuration not stated),0,-2,14,8.4*,0,-10
Cc1ccc(/C=C2\C(=O)NC(=S)N(c3cccc(Cl)c3)C2=O)o1,0,0,4,0,nt,nt
COc1ccc(/C=C/C(=O)OCC(=O)NC(C)(C)C)cc1,0,0,-2,-1,nt,nt
Cn1c(NN)nc2sc3c(c2c1=O)CCC(C(C)(C)C)C3 (configuration not stated),0,8,11,0,nt,nt
O=C(/C=C/Nc1ccccc1O)c1ccc(Cl)cc1,0,-50,-30,-1,nt,nt
O=C1c2ccccc2C(=O)c2c(O)ccc(O)c21,0,1,5,18*,0,2
O=C(Nc1ccc(NC(=O)c2ccc(Br)cc2)cc1)c1ccncc1,0,-1,-6,-1,nt,nt

# Compound activity (PubChem)
